Only some compounds are listed: those with a hit (about 7.9% of all), similar ones and a draw of the others.
FMDV antiviral: foot and mouth disease virus antiviral activity; hit rate 1.2% among 410,000; Potency, µM (titrated, usually from 57.9 µM), inactives show at the top dose activity change, negative = inhibition, most hits filed as inhibitors; FMDV antiviral cell-based qHTS; AID 1159524; calls by dose curve; tested in HEK293T cells; also: read-out not given here; potency is read from the fitted curve at half-maximal effect; nearly all actives have a fitted effect of over 45% in size
HCMV antiviral: inhibitors of human cytomegalovirus | HFF cells, HCMV-luciferase reporter, 72 h; hits give low values | activity change, negative = inhibition, % at 57.5 µM | hit rate 4.5% among 410,000 | AID 1259415; in the data active = activity change below about -60%; inconclusive = no clear call, values can overlap the other calls; inactive = above about -39%
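Two-dose cell screen: HFF monolayers treated with compounds and infected with luciferase-expressing HCMV at 1 PFU/cell, 72 h at 37C, then lysed for luciferase measurement.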
HCV inhibitor: HCV inhibition; Huh7.5.1 HCVcc-Cre infection, luciferase reporter, 44 h; Potency, µM (top dose mostly 41.8 µM), inactives show at the highest dose activity change, negative = inhibition, actives largely listed as inhibitors; hit rate 3.4% among 340,000; AID 651820; active = well fitted inhibition curve with a large enough effect; inconclusive = small, poorly fitted or top-dose-only effect, or another doubt; inactive = no such curve, though single readings can be large or run the other way; also: potency is read from the fitted curve at half-maximal effect
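1,000 cells/well; 4 h culture; + compound; + HCVcc-Cre (~0.5 moi); 44 h; luciferase substrate, RT 15 min; read 15 sec.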
MARV entry inh: inhibitors of Marburg virus binding or cell entry; AID 540276; Marburg virus pseudotyped entry inhibition, cell reporter; Potency, µM (highest dose often 37.8 µM), inactives show top-dose activity change, negative = inhibition, most hits filed as inhibitors; hit rate 1.8% among 300,000; calls by dose curve; tested in HEK293 cells; also: potency is read from the fitted curve at half-maximal effect
Lassa entry inh: blocks Lassa virus binding to or entry into cells | Lassa virus pseudotype entry inhibition, cell reporter | Potency, µM (top dose mostly 37.9 µM), for inactives: at the highest dose activity change, negative = inhibition, most hits filed as inhibitors | hit rate 1.2% among 300,000 | AID 540256; calls by dose curve; tested in HEK293 cells; also: potency is read from the fitted curve at half-maximal effect; nearly all actives have a fitted effect of over 50% in size
Active calls of the source: *; ? = inconclusive; . = not tested or not shown; [ ] = another dose, or the depositor's remark. % is scaled to controls: 0 for no effect and ±100 for the full control effect.

SMILES | FMDV antiviral | HCMV antiviral | HCV inhibitor | MARV entry inh | Lassa entry inh
CN1/C(=C\C(=O)c2ccco2)C(C)(C)c2ccccc21 | ? | -71* | 11µM* | -36% | ?
COc1ccc(NC(=O)C(C(C)C)N2Cc3ccccc3C2=O)cc1 (centres undefined) | 1% | 18 | . | . | 2%[46.1 µM]
C[N+](C)(C)CCN(Cc1ccc(Cl)cc1)c1ccccn1 | 2% | -63* | 9% | ? | -1%
Cc1ccc(N2C(N)=C(C#N)C(c3ccsc3)C3=C2CC(C)(C)CC3=O)cc1 (centres undefined) | -26% | -101* | 13µM* | ? | ?
Cc1cccc(C)c1NC(=O)CSc1ncc2c(n1)-c1ccc(Cl)cc1N(Cc1ccccc1)S2(=O)=O | -11% | -99* | . | . | 6%[46.1 µM]
COc1ccc(OC)c(NC(=O)Nc2cccc(OCc3cc(=O)n4cc(C)ccc4n3)c2)c1 | -3% | -22 | . | . | 10%[46.1 µM]
CCCCCCCCCCCCCCCC(=O)OCC(NC(=O)C(Cl)Cl)C(O)c1ccc([N+](=O)[O-])cc1 (centres undefined) | . | -9 | . | . | .
CCN(CC)c1ccc(-c2nc3cnccn3c2NC2CCCC2)cc1 | 10% | 14 | 32µM* | ? | 0%
CC(=O)c1c(C)n(Cc2ccccc2Cl)c2ccc(O)cc12 | ? | -62* | -24% | 3%[46.1 µM] | -6%
CC(=O)C1=C(O)C(=O)N(c2ccc(F)cc2)C1c1ccc(C)cc1 (centres undefined) | 6% | -69* | -2% | 6%[46.1 µM] | 0%[46.1 µM]
Cc1c(C(=O)N(C)Cc2ccccc2)oc2c(Cl)cccc12 | 8% | 32 | -12% | -15%[46.1 µM] | -11%[46.1 µM]
CN1/C(=C/C(=O)c2nc(S(C)(=O)=O)ncc2Cl)C(C)(C)c2ccccc21 | 10µM* | . | ? | ? | 16µM*
O=C(COC(=O)c1ccc(C(F)(F)F)cc1)Nc1cccc(S(=O)(=O)N2CCCCC2)c1 | -16% | 0 | -7% | . | .
COc1ccccc1CNC(=O)C1CCN(S(=O)(=O)c2cccc3cccnc23)CC1 | 0% | -71* | -7% | -5% | .
CC(C)n1c(SCC(=O)Nc2nc3ccccc3s2)nc2c1c(=O)n(C)c(=O)n2C | 22µM* | 67 | ? | ? | -20%
COc1ccc2c(c1)cc1c(=O)n(CC(=O)NC3CC3)nc(C)n12 | -24% | 11 | . | 3%[46.1 µM] | .
CCCN1C2CCCC1CC(NC(=O)c1cc(OC)c(OC)c(OC)c1)C2 (centres undefined) | 8% | -104* | -5% | ? | -1%
O=C(Nc1ccccn1)C1CCN(S(=O)(=O)c2ccc3ccccc3c2)CC1 | -18% | -26 | -14% | -4%[46.1 µM] | 6%
CN(C)c1nc(OCCNC(=O)COc2ccc(Cl)cc2Cl)nc(N(C)C)n1 | ? | 10 | ? | -1% | 5%
O=C(COc1ccccc1)NCc1nnc2c3ccccc3c(-c3ccccc3)nn12 | -13% | -63* | 0% | . | .
O=C(CCl)N(c1ccccc1)c1c[nH]c2ccccc12 | ? | -103* | 1.3µM* | ? | ?
O=C(/C=C/c1ccco1)NC(=S)Nc1cccc(-c2nc3ccccc3s2)c1 | -6% | 57 | 10µM* | 3.5µM* | -21%
COc1ccc(C)cc1NS(=O)(=O)c1ccc2c(c1)NC(=O)C(C)S2 (centres undefined) | 27% | -77* | -13% | . | .
Cc1cc2c(=Cc3ccc(N(C)C)cc3)c3ccccc3n2[n+]1C | 0% | -97* | 1.3µM* | ? | 2.2µM*
CC(=O)c1c(C)n(CC(=O)NCc2ccc3c(c2)OCO3)c2ccccc12 | . | ? | 10µM* | -14% | -6%
SMILES | FMDV antiviral | HCMV antiviral | HCV inhibitor | MARV entry inh | Lassa entry inh
CCC(C)NC(=O)C1CCN(S(=O)(=O)c2cccnc2)CC1 (centres undefined) | -19% | -76* | 17% | -5% | 16%
CCc1ccc(NC(=O)CSc2nc3nc(C)cc(C)n3n2)cc1 | -25% | ? | ? | 5%[46.1 µM] | 0%[46.1 µM]
O=C(c1ccccc1)c1c2c(cc3sc4ccccc4[n+]13)-c1cccc3cccc-2c13 | 40µM* | -103* | ? | ? | 15µM*
CCCN1C2CCCC1CC(NC(=O)c1ccccc1OC)C2 (centres undefined) | -8% | 66 | 1% | ? | -7%[46.1 µM]
CC(C)(C)C(=O)Nc1cccc(-c2nc3ccccc3[nH]2)c1 | -12% | -15 | ? | -9% | 0%
Cc1ccc(NC(=O)CSc2ncc3c(n2)-c2ccc(Cl)cc2N(C)S3(=O)=O)cc1F | -16% | -16 | . | . | 25%[46.1 µM]
CCOc1ccc2nc(NC(=O)CSc3nc4c(c(=O)n(C)c(=O)n4C)n3C(C)C)sc2c1 | 22µM* | -1 | ? | ? | -8%
CNCCCC12CCC(c3ccccc31)c1ccccc12 | ? | ? | ? | 4.6µM* | 16µM*
CCOC(=O)c1c(C)n(Cc2ccco2)c2ccc(OC)cc12 | -10% | -8 | 13µM* | 3% | -16%
COc1ccccc1CNS(=O)(=O)c1ccc2c(c1)NC(=O)C(C)S2 (centres undefined) | -13% | -37 | ? | -25%[46.1 µM] | -44%[46.1 µM]
CCCC(C(=O)Nc1cc(C)c(Cl)cc1OC)N1Cc2ccccc2C1=O (centres undefined) | -14% | -7 | . | . | -9%[46.1 µM]
COc1cc(C(=O)Nc2nc3c(s2)Cc2c(Br)ccc(OC)c2-3)cc(OC)c1OC | -4% | -12 | . | -16%[46.1 µM] | -12%[46.1 µM]
COC(=O)C=C1CCC2C3CCC4=CC(=O)C(Br)CC4(C)C3C(=O)CC12C (centres undefined) | ? | -23 | ? | 11µM* | ?
O=C(CSc1nnc(-c2ccc(Br)cc2)n1-c1ccccc1)c1ccccc1 | 1% | ? | . | . | 1%[46.1 µM]
COC(=O)C1=C(c2ccc3ccccc3c2)C[C@@H]2CC[C@H]1N2C(=O)N1CCCC1 | ? | . | 10µM* | . | .
CC1CCCN(c2nc3c(c(=O)[nH]c(=O)n3C)n2Cc2ccccc2Cl)C1 (centres undefined) | -22% | -82* | 7% | . | .
CC1CN(C(=O)/C=C/c2ccc([N+](=O)[O-])s2)CC(C)O1 (centres undefined) | 13% | -68* | ? | 11µM* | ?
O=C(CSc1nc(O)cc(=O)n1-c1ccc(Cl)c(Cl)c1)Nc1ccc(Cl)cc1Cl | ? | 20 | 33% | 23% | 5%
O=C1c2ccccc2NC(c2cn[nH]c2-c2ccccc2)N1O (centres undefined) | -27% | -19 | -10% | -29% | 2%
O=C(CSc1nnc(COc2cccc3cccnc23)o1)N1CCc2ccccc21 | . | 60 | 2.2µM* | 0% | 7%
COC(=O)C1=C(c2ccc(-c3ccccc3)c(F)c2)C[C@@H]2CC[C@H]1N2C(=O)N1CCC(C)CC1 | -7% | -26 | ? | . | .
CCCC(=O)Nc1ccc2nc(SCc3ccc(C)cc3)sc2c1 | 4% | -18 | . | ? | ?
COC(=O)c1ccccc1NC(=O)CNC(=O)c1ccco1 | -19% | -72* | 0% | 2% | 8%
O=S1(=O)N[C@H](Cc2ccccc2)COc2cc(N3CCSCC3)ccc21 | 17% | 1 | . | . | .
CN1c2cc(Cl)ccc2-c2nc(SCC(=O)Nc3ccc(F)cc3F)ncc2S1(=O)=O | ? | -63* | . | . | -7%[46.1 µM]
COc1ccc(N2CCN(C(=O)C3CCN(S(=O)(=O)c4cn(C)cn4)CC3)CC2)cc1 | -10% | -72* | . | . | -9%[46.1 µM]
CCOc1ccc(C2C([N+](=O)[O-])=C(C)N(C)C(=O)N2C)cc1OC (centres undefined) | -1% | 13 | ? | . | .

Screening results: PubChem BioAssay, National Center for Advancing Translational Sciences (NCATS)
